# According to PubChem BioAssay AID686978 (National Center for Advancing Translational Sciences (NCATS), 2013):
# Out of some 420,000 compounds screened, about 64,000 (15%) were called active. Inconclusive results (about 27%) are left out. The call rests on the fitted dose curve; in most records, active means well fitted inhibition curve with a large enough effect; inconclusive means small, poorly fitted or top-dose-only effect; inactive means flat fitted curve, though single readings scatter. The list is a sample of the results.
# Assay: qHTS for Inhibitors of human tyrosyl-DNA phosphodiesterase 1 (TDP1): qHTS in cells in absence of CPT; further: nearly all actives have a fitted effect of over 55% in size
# Conditions: DT40 Tdp1-/- hTDP1 cells, no CPT, ATP luminescence, 48 h; activity change, negative = growth inhibition: at 46.2 µM (top of the series)
# Outline: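 Chicken DT40 Tdp1-/- cells stably complemented with human TDP1 were seeded at 400 cells/well with DMSO in place of 20 nM camptothecin. After compound pinning, cells grew at least 48 hr at 37 °C; viability read by CellTiter-Glo luminescence.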
# On the % scale 0 is the no-effect control and ±100 the full control effect; potency means the concentration at half of the fitted maximal effect.
Structure (SMILES),"activity change, negative = growth inhibition",Potency
Cc1nnc(N(Cc2ccco2)C(=O)c2ccno2)s1,-13.2% (inactive),
CC(C)CCn1c(CN(C)Cc2ccccc2)nc2c1c(=O)n(C)c(=O)n2C,,6.51 µM (active)
COc1ccc(Cc2nnc(NS(=O)(=O)Cc3ccccc3)s2)cc1,6.02% (inactive),
NNc1nnc(Cc2ccncc2)c2ccccc12,-14.2% (inactive),
CCOc1ccc(NC(=O)c2ccc(NC(=O)CN3C(=O)C(=O)N(CC(C)C)C3=O)cc2)cc1,-29.5% (inactive),
Cc1ccc(N(Cc2ccc(C(=O)Nc3ccccc3C(=O)NCc3ccco3)cc2)S(C)(=O)=O)cc1C,,18.4 µM (active)
CCNC(=S)NCC,15.3% (inactive),
O=c1oc2ccccc2c(=O)c2ccccc12,-0.558% (inactive),
CCOc1ccc(CCNC(=O)c2csc3c2CCCCC3)cc1,-23.6% (inactive),
Cc1ccc(SCCC(=O)NC(C(C)C)C(C)C)cc1,-24.3% (inactive),
CCCC(=O)Nc1cccc(-c2cn3ccsc3n2)c1,-28.8% (inactive),
O=C(CN1CCN(S(=O)(=O)c2cccc(Cl)c2)CC1)N1CCCCC1,1.53% (inactive),
CC/C(O)=C1\C(=O)CC(C)(C)CC1=NCCc1nc2ccccc2[nH]1,,20.6 µM (active)
CCOC(=O)C1CCN(C(=O)CN2C(=O)NC(C)(c3ccc4cc(OC)ccc4c3)C2=O)CC1 (centres undefined),,10.3 µM (active)
CC(C)(C)C(=O)CCN1C(=O)C2(OCCO2)c2ccccc21,-3.5% (inactive),
COC(=O)c1cnc(Nc2cc(C)ccc2OC)c2ccccc12,2.44% (inactive),
S=c1[nH]nc(-c2cc(-c3ccsc3)n[nH]2)n1-c1ccccc1,-20.4% (inactive),
CCNC(=O)N1CCNC(=O)C1CC(=O)Nc1ccc(C(=O)OCC)cc1 (centres undefined),4% (inactive),
CCN1CCN(C(=O)CN(C)S(=O)(=O)c2ccc(OC)cc2)CC1,3.64% (inactive),
CN(CCC1CCOCC1)C(=O)CC1C(=O)NCCN1Cc1cccc(F)c1 (centres undefined),-6.27% (inactive),
C/C(=N\NC(=O)c1nc(C)cc(C)n1)c1ccccc1,-13.8% (inactive),
COc1ccc(CN(C)C(=O)Cc2c[nH]c3ccccc23)c(OC)c1OC,-23.1% (inactive),
CN(C(=O)CSc1nnc(N)s1)c1c(N)n(Cc2ccccc2)c(=O)[nH]c1=O,-3.27% (inactive),
Cc1cccc(CSc2nnc(NC(=O)CSc3nnc(C)s3)s2)c1,-17% (inactive),
Cc1cc(C)cc(NC(=O)NC2CCCCCCC2)c1,3.43% (inactive),
Cc1cccc(-n2ncc(C(=O)N3CCN(c4ccc(Cl)cc4)CC3)c2C2CCN(C(=O)OC(C)(C)C)CC2)c1,,9.2 µM (active)

Structure (SMILES),"activity change, negative = growth inhibition",Potency
CCCc1c(-c2ccccc2F)ncn1Cc1ccccc1OC,,1.16 µM (active)
C/C=C/C(=O)OCc1csc(CC(=O)Nc2ccccc2C)n1,7.75% (inactive),
Cc1nc(NC(=O)CCC(=O)O)sc1C(=O)N(C)C,-11.7% (inactive),
CC(=O)NC(=S)NNC(=O)c1ccc(Br)cc1,,5.8 µM (active)
O=c1cc(CSc2ccc(Cl)cc2)nc(N2CCOCC2)[nH]1,-8.75% (inactive),
O=[N+]([O-])c1ccc(N2CCN(c3ccc(O)cc3)CC2)c(Cl)c1,,13 µM (active)
CCOC(=O)c1sc(NC(=O)CSc2nc(O)c(Cc3ccccc3)c(=O)[nH]2)nc1C,-10.8% (inactive),
O=C(Oc1ccc(C(=S)N2CCOCC2)cc1)c1ccc(F)cc1,-29.3% (inactive),
Cc1ccsc1C1C(C#N)=C(N)OC2=C1C(=O)CC(C)(C)C2 (centres undefined),-19.9% (inactive),
COc1ccc(NC(=O)Cn2c(=O)n(Cc3ccco3)c(=O)c3ccccc32)cc1,-3.08% (inactive),
O=C(NCC(c1ccco1)N1CCc2ccccc21)c1cccc(F)c1 (centres undefined),,11.6 µM (active)
COc1ccc(OCC(=O)NNC(=O)c2cccc(C)c2)cc1,-3.54% (inactive),
Cn1c(N)c(C(=O)COC(=O)COc2ccc(Cl)cc2)c(=O)n(C)c1=O,-19% (inactive),
O=C(O)C1CCCCC1C(=O)Nc1ccc(Cl)cc1 (centres undefined),-8.69% (inactive),
COc1ccc(C)cc1N1C(=O)[C@@H]2C[C@H]1CN2Cc1cccc(OC)c1O,-29.5% (inactive),
CN=C1S/C(=C\c2c(OC)cc(OC)cc2OC)C(=O)N1C,4.09% (inactive),
O=C(Nc1cccc(Br)c1)c1ccc2snnc2c1,-20.1% (inactive),
CCc1ccc2nc3sc(C(=O)Nc4nnc(CC)s4)c(N)c3cc2c1,,18.4 µM (active)
Cc1c(NC(=O)CSc2nnc(-c3cccnc3)n2N)c(=O)n(-c2ccccc2)n1C,15% (inactive),
S=c1[nH]nc(-c2ccc(Cl)cc2)n1CC1CCCO1 (centres undefined),-20.9% (inactive),
COC(C/C=C/C(=O)[C@@H](C)OCc1ccccc1)OC,,18.4 µM (active)
CC(=O)Nc1ccc(-c2nc3ccccc3o2)cc1,9.6% (inactive),
CCN(C(=O)CSc1nnnn1-c1ccc(OC)cc1)C1CCS(=O)(=O)C1 (centres undefined),7.66% (inactive),
COc1ccc(CCN2CC(C(=O)NCCN3CCNC3=O)CCC2=O)cc1 (centres undefined),20.6% (inactive),
Cc1nnc(SCC(=O)NCc2cccs2)[nH]c1=O,10.3% (inactive),
O=C(c1cc(-c2cccc(O)c2)on1)N1CCc2ccccc2C1,-24.1% (inactive),

Structure (SMILES),"activity change, negative = growth inhibition",Potency
O=C(NCc1nnc(SCC(=O)N2CCC(Cc3ccccc3)CC2)o1)c1ccco1,-3.4% (inactive),
CC(=O)Nc1ccc(NC(=O)[C@@H](NC(=O)c2cccc(C)c2)C(C)C)cc1,6.18% (inactive),
CC1CCN(c2ccc(S(=O)(=O)Nc3cc(C(=O)O)cc(C(=O)O)c3)cc2[N+](=O)[O-])CC1,4.27% (inactive),
CC(C)N(Cc1nnc(-c2ccc(Cl)cc2)o1)C(=O)C1=COCCO1,-48.1% (inactive),
CCCn1nc2cc(C(=O)NCc3ccccc3)ccc2c1OCC,7.81% (inactive),
Cc1c(NC(=O)CSc2cccc3cccnc23)c(=O)n(-c2ccccc2)n1C,,23.1 µM (active)
CC(Oc1ccccc1F)C(=O)NN (centres undefined),-2.53% (inactive),
CC(C)Cc1nnc(NC(=O)CCNC(=O)c2ccccc2Cl)s1,0.833% (inactive),
O=C(COC(=O)c1cccc(Cl)c1)Nc1ccc2[nH]c(=O)[nH]c2c1,-12.1% (inactive),
O=C(CN1C(=O)CSc2ncccc21)N1CCOCC1,0.179% (inactive),
COc1ccc(CNS(=O)(=O)c2ccc(NC(=O)N3CCCCC3)cc2)cc1,,20.6 µM (active)
CSc1nsc(SCC(=O)Nc2cc(C(=O)O)ccc2C)n1,26.8% (inactive),
COc1cc(CNc2ncn[nH]2)ccc1OCc1ccccc1C,-14.2% (inactive),
CC(=O)c1c(C)n(S(=O)(=O)c2ccc(Cl)cc2)c2ccc(NS(=O)(=O)c3ccc(Cl)cc3)cc12,,14.6 µM (active)
COc1ccc(-c2nnc(SC(=O)N3c4ccccc4Sc4ccccc43)o2)cc1,,7.94 µM (active)
O=C(NCc1ccco1)c1nc2ncccn2n1,-9.65% (inactive),
Clc1ccc(-c2nnc(-c3ccccc3)nc2N2CCSCC2)cc1,,14.6 µM (active)
Cc1cccc([C@@H]2[C@@H]3C(=O)N(Cc4ccccc4)C(=O)[C@@H]3[C@]3(Cc4ccc(Cl)cc4)C(=O)N(c4cccc(Cl)c4)C(=O)N23)c1,-6.02% (inactive),
CCC(=O)Oc1cccc(C(=O)Nc2ccc(-c3nnc(-c4ccco4)o3)cc2)c1,,5.8 µM (active)
Cc1ccc(N(CC(=O)Nc2cc(C)cc(C)c2)S(=O)(=O)c2cccc3nonc23)cc1,-14.4% (inactive),
COCCCNC(=O)[C@H]1N2C(=O)c3ccccc3C2SC1(C)C (some centres undefined),0.674% (inactive),
COc1ccccc1NC(=O)C1=C(C)Nc2nc3ccccc3n2C1c1cccs1 (centres undefined),,3.26 µM (active)
CN(Cc1nc2ccccc2s1)C(=O)c1ccc(F)cc1,-17.7% (inactive),
COc1ccc(OC)c(NC(=O)c2ccc3c(c2)CCN3S(C)(=O)=O)c1,-24.1% (inactive),
O=S(=O)(c1ccc(Br)cc1)c1nnn2c1nc(NC1CCCCCC1)c1sccc12,-5.37% (inactive),
Cc1nnc(N/N=C/c2cccs2)[nH]c1=O,-4.48% (inactive),

Structure (SMILES),"activity change, negative = growth inhibition",Potency
COC(=O)c1ccc(OCC(O)CN(CCO)CC(O)Cn2ccc3ccccc32)cc1 (centres undefined),-27.5% (inactive),
COc1cc(OC)cc(C(=O)NNC(=O)CCOc2ccccc2OC)c1,17.1% (inactive),
Cc1ccc(CN2CCN(Cc3ccc(OCCO)cc3)CC2CCO)o1 (centres undefined),9.04% (inactive),
C(=N/N1CCN(c2ccccc2)CC1)/c1cccs1,-14.1% (inactive),
Cc1cccc(-n2c(Cc3cc(=O)[nH]c(=O)[nH]3)nnc2SC(C)C)c1,-10.6% (inactive),
O=C(CSc1nc2ccccc2o1)N1CCN(c2ccccc2)CC1,-26.2% (inactive),
c1ccc(-c2ccnc3nc(-n4cccc4)nn23)cc1,-27.3% (inactive),
COC(=O)CN(c1nc(C)c(Cl)c(OC)n1)S(=O)(=O)c1ccc(C)cc1,-18.2% (inactive),
COc1ccc(C(=O)NN2C(=O)C3C(c4ccccc4)C=CC(c4ccccc4)C3C2=O)cc1 (centres undefined),-11.1% (inactive),
CCNC(=O)COc1cc(C)c(Br)c(C)c1,1.43% (inactive),
CCCCC(=O)Nc1ccc2c(c1)C(=O)NC2=O,-19.1% (inactive),
CCOC(=O)c1cnc(SCC(=O)Nc2ccccc2C(=O)OC)nc1N,,23.1 µM (active)
CCOc1ccc(C(=O)NC(=S)Nc2ccc(N3CCOCC3)c(Cl)c2)cc1[N+](=O)[O-],,8.2 µM (active)
O=C(COC(=O)c1cccnc1Cl)NC(=O)NC1CCCCC1,-9.72% (inactive),
CC(C(=O)NCCc1ccc(S(N)(=O)=O)cc1)N1C(=O)CC(C)(C)Sc2ccccc21 (centres undefined),-15.5% (inactive),
Cc1nccn1-c1ccc(NC(=O)[C@H]2O[C@@H](n3ccc(=O)[nH]c3=O)[C@H](O)[C@@H]2O)cc1,-4.65% (inactive),
O=C(Nc1nnc(-c2ccccc2)o1)c1cccc(S(=O)(=O)N2CCOCC2)c1,,16.4 µM (active)
COc1cnn(-c2ccc([N+](=O)[O-])cc2)c(=O)c1Cl,-25.3% (inactive),
CC(C)NC(=O)/C(C#N)=C\c1ccc(N(C)C)c(Br)c1,-16.7% (inactive),
CCC(CC)c1nn2cc(-c3ccccc3)nc2s1,-10.9% (inactive),
CC(=O)Nc1cccc(C(=O)OCN2C(=O)c3ccccc3C2=O)c1,9.39% (inactive),
Cc1[nH]c2ccccc2c1C(=O)C(=O)N(C)c1ccccc1,-24.6% (inactive),
C=CCOc1cccc(C2C(C(=O)c3ccc(C)o3)=C(O)C(=O)N2CCCn2ccnc2)c1 (centres undefined),15.9% (inactive),
COc1ccccc1CN1CCCC(N2CCN(c3ccc(F)cc3)CC2)C1 (centres undefined),-13% (inactive),
Cc1noc(C)c1NC(=O)N(C)C[C@@H]1Oc2cc(Br)ccc2S(=O)(=O)N([C@@H](C)CO)C[C@H]1C,-2.38% (inactive),
O=C(O)Cc1ccc(NC(=O)C2CCCCC2C(=O)O)cc1 (centres undefined),-3.53% (inactive),
